According to the supplement of paper PMC9694430:

These compounds were tested on LOC_OS03G50450-cb001 (assay: thermal shift delta Tm vs DMSO control; higher = stronger stabilization (binding)). Conditions: 12.5 µM; protein concentration 2 µM.
Summary of the method: (§1)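 Rice kinase domain constructs, made in E. coli and purified, were placed in 96-well plates at 2 μM in 19.5 μl of 100 mM potassium phosphate pH 7.5, 150 mM NaCl, 10% glycerol and 5 × SYPRO Orange, with compound in DMSO. A temperature ramp from 25°C to 95°C at 0.05°C/s was used for differential scanning fluorimetry. The melting temperature shift is a triplicate mean compared with DMSO-only protein, derived from Boltzmann fits.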
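Note: purified Escherichia coli-expressed rice kinase domain construct.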

Row | SMILES | thermal shift delta Tm
1 | CN1CCN(c2cccc(Nc3nc4c(-c5ccc(S(C)(=O)=O)cc5)cccn4n3)c2)CC1 | 2.95 °C
2 | C[C@@H](NC(=O)c1ncnc(N)c1Cl)c1ncc(C(=O)Nc2cc(C(F)(F)F)c(Cl)cn2)s1 | 0.42 °C
3 | N#CC(=C(/N)Sc1ccccc1N)/C(C#N)=C(\N)Sc1ccccc1N | 0.62 °C
4 | Cc1cc(Nc2cc(N3CCN(C)CC3)nc(/C=C/c3ccccc3)n2)n[nH]1 | 8.43 °C
5 | OCCn1cc(-c2ccc3c(c2)CC/C3=N\O)c(-c2ccncc2)n1 | 0.31 °C
6 | COc1cc2c(c(OC)c1OC)-c1c(cc3c(c1OC)OCO3)CC(C)C(C)C2 (centres undefined) [Schisandrin B (Sch B)] | 0.76 °C
7 | COc1cc(N2CCN(C)CC2)ccc1Nc1nccc(-c2cn(C)c3cnccc23)n1 | -0.05 °C
8 | CN(c1ccccc1CNc1nc(Nc2ccc3c(c2)CC(=O)N3)ncc1C(F)(F)F)S(C)(=O)=O | 3.16 °C
9 | CNC(=O)c1ccc(Nc2ncc(C(F)(F)F)c(NCc3nccnc3N(C)S(C)(=O)=O)n2)cc1 | 2.16 °C
10 | O=C(O)c1ccc2c3c1cccc3c(=O)n1c3ccccc3nc21 | 0.23 °C
11 | Cc1nc(Nc2n[nH]c3c2CN(C(=O)N[C@H](CN(C)C)c2ccccc2)C3(C)C)c2sccc2n1 | 0.78 °C
12 | C[C@H]1[C@H](C)CC[C@]2(C(=O)O)CC[C@]3(C)C(=CC[C@@H]4[C@@]5(C)C[C@@H](O)[C@H](O)[C@@](C)(CO)[C@@H]5CC[C@]43C)[C@H]12 [Asiatic Acid] | 0.19 °C
13 | COc1ccc(-c2cc3nccn3c(Nc3ncccc3C(N)=O)n2)cc1OC | 1.07 °C
14 | O=C(NCc1ccccc1)c1csc(Nc2ccncn2)n1 [Thiazovivin] | 0.18 °C
15 | COc1cc(Nc2ncc(F)c(Nc3ccc4c(n3)NC(=O)C(C)(C)O4)n2)cc(OC)c1OC [R406 (free base)] | 8.85 °C
16 | Cc1ccc(S(=O)(=O)/C=C/C#N)cc1 | 0.08 °C
17 | O=c1c(O)c(-c2ccc(O)c(O)c2)oc2cc(O)cc(O)c12 [Quercetin] | 2.18 °C
18 | C[C@H]1CNC(=O)c2cnn3ccc(nc23)N[C@H](C)c2cc(F)ccc2O1 | 0.87 °C
19 | C[C@@H](Nc1cc(F)cc(F)c1)c1cc(C(=O)N(C)C)cc2c(=O)cc(N3CCOCC3)oc12 | -0.15 °C

Row | SMILES | thermal shift delta Tm
20 | Nc1cccc(-c2cc3c(Oc4cccc(O)c4)ncnc3[nH]2)c1 | 0.38 °C
21 | CC[C@H](CO)Nc1nc(NCc2ccccc2)c2ncn(C(C)C)c2n1 [Roscovitine (Seliciclib,CYC202)] | 0.28 °C
22 | CCn1c(=O)c(-c2ccc(Cl)cc2Cl)cc2cnc(Nc3ccc(N4CCNCC4)c(F)c3)nc21 | 0.54 °C
23 | Cc1c[nH]c2nc(Nc3ccc(N4CCN(C)CC4)c(F)c3)nc(-c3cccc(CC#N)c3)c12 | 8.2 °C
24 | N#C/C(=C(/N)Sc1ccc(N)cc1)c1ccccc1C(F)(F)F | -0.3 °C
25 | FC(F)(F)c1ccc(CNc2ccc(Cc3c[nH]c4ncc(Cl)cc34)cn2)cn1 [Pexidartinib (PLX3397)] | 0.54 °C
26 | COc1cc(N2CCC(N(C)C)CC2)ccc1Nc1ncc(Cl)c(Nc2ccccc2P(C)(C)=O)n1 | 0.35 °C
27 | CCN(CC)CCNC(=O)c1c(C)[nH]c(/C=C2\C(=O)Nc3ccc(F)cc32)c1C [Sunitinib Malate] | 2.74 °C
28 | CCC(=O)Nc1cccc(Oc2nc(Nc3ccc(N4CCN(C)CC4)cc3OC)ncc2Cl)c1 | 0.69 °C
29 | Cn1c(Nc2ccc(C(F)(F)F)cc2)nc2cc(Oc3ccnc(-c4ncc(C(F)(F)F)[nH]4)c3)ccc21 | 1.16 °C
30 | CCOc1cc(N2CCC(O)CC2)ccc1Nc1ncc2c(n1)N(C)c1ccccc1C(=O)N2C | 0.38 °C
31 | O=C(O)c1ccc(Nc2ncc3c(n2)-c2ccc(Cl)cc2C(c2c(F)cccc2F)=NC3)cc1 | 0.06 °C
32 | C[C@@H]1CN(C(=O)c2ccc(NC(=O)c3cc(O[C@H](C)c4c(Cl)ccc(F)c4Cl)c(N)nn3)cc2)C[C@H](C)N1 [Ensartinib (X-396)] | 0.15 °C
33 | COc1ccc(F)c(F)c1C(=O)c1cnc(NC2CCN(S(C)(=O)=O)CC2)nc1N | 0.18 °C
34 | N#Cc1cnc(Nc2cc(NC[C@H]3CNCCO3)c(C(F)(F)F)cn2)cn1 | 0.52 °C
35 | O=c1nc(N2CCOCC2)oc2c(-c3cccc4c3sc3ccccc34)cccc12 | 0.04 °C
36 | Cc1nc(Nc2ncc(C(=O)Nc3c(C)cccc3Cl)s2)cc(N2CCN(CCO)CC2)n1 [Dasatinib] | 0.06 °C
37 | Cc1cc(Nc2cc(N3CCN(C)CC3)nc(/C=C/c3ccccc3)n2)n[nH]1 [ENMD-2076 L-(+)-Tartaric acid] | 8.63 °C

What follows are compounds tested on LOC_OS03G50810-cb003 in the same assay as above. Conditions: 12.5 µM; protein concentration 2 µM.
Summary of the method: as §1

Row | SMILES | thermal shift delta Tm
38 | CN1CCN(c2cccc(Nc3nc4c(-c5ccc(S(C)(=O)=O)cc5)cccn4n3)c2)CC1 | 1.65 °C
39 | C[C@@H](NC(=O)c1ncnc(N)c1Cl)c1ncc(C(=O)Nc2cc(C(F)(F)F)c(Cl)cn2)s1 | -0.01 °C
40 | N#CC(=C(/N)Sc1ccccc1N)/C(C#N)=C(\N)Sc1ccccc1N | 0.78 °C
41 | Cc1cc(Nc2cc(N3CCN(C)CC3)nc(/C=C/c3ccccc3)n2)n[nH]1 | 7.16 °C
42 | OCCn1cc(-c2ccc3c(c2)CC/C3=N\O)c(-c2ccncc2)n1 | 0.5 °C
43 | COc1cc2c(c(OC)c1OC)-c1c(cc3c(c1OC)OCO3)CC(C)C(C)C2 (centres undefined) [Schisandrin B (Sch B)] | 0.12 °C
44 | COc1cc(N2CCN(C)CC2)ccc1Nc1nccc(-c2cn(C)c3cnccc23)n1 | 1.79 °C
45 | CN(c1ccccc1CNc1nc(Nc2ccc3c(c2)CC(=O)N3)ncc1C(F)(F)F)S(C)(=O)=O | 5.31 °C
46 | CNC(=O)c1ccc(Nc2ncc(C(F)(F)F)c(NCc3nccnc3N(C)S(C)(=O)=O)n2)cc1 | 4.32 °C
47 | O=C(O)c1ccc2c3c1cccc3c(=O)n1c3ccccc3nc21 | 0.91 °C
48 | Cc1nc(Nc2n[nH]c3c2CN(C(=O)N[C@H](CN(C)C)c2ccccc2)C3(C)C)c2sccc2n1 | 1.44 °C
49 | C[C@H]1[C@H](C)CC[C@]2(C(=O)O)CC[C@]3(C)C(=CC[C@@H]4[C@@]5(C)C[C@@H](O)[C@H](O)[C@@](C)(CO)[C@@H]5CC[C@]43C)[C@H]12 [Asiatic Acid] | 0.31 °C
50 | COc1ccc(-c2cc3nccn3c(Nc3ncccc3C(N)=O)n2)cc1OC | 1.24 °C
51 | O=C(NCc1ccccc1)c1csc(Nc2ccncn2)n1 [Thiazovivin] | 0.53 °C
52 | COc1cc(Nc2ncc(F)c(Nc3ccc4c(n3)NC(=O)C(C)(C)O4)n2)cc(OC)c1OC [R406 (free base)] | 4.46 °C
53 | Cc1ccc(S(=O)(=O)/C=C/C#N)cc1 | -1.25 °C
54 | O=c1c(O)c(-c2ccc(O)c(O)c2)oc2cc(O)cc(O)c12 [Quercetin] | 2.6 °C
55 | C[C@H]1CNC(=O)c2cnn3ccc(nc23)N[C@H](C)c2cc(F)ccc2O1 | 2.52 °C
56 | C[C@@H](Nc1cc(F)cc(F)c1)c1cc(C(=O)N(C)C)cc2c(=O)cc(N3CCOCC3)oc12 | 0.15 °C

Row | SMILES | thermal shift delta Tm
57 | Nc1cccc(-c2cc3c(Oc4cccc(O)c4)ncnc3[nH]2)c1 | 1.5 °C
58 | CC[C@H](CO)Nc1nc(NCc2ccccc2)c2ncn(C(C)C)c2n1 [Roscovitine (Seliciclib,CYC202)] | 0.02 °C
59 | CCn1c(=O)c(-c2ccc(Cl)cc2Cl)cc2cnc(Nc3ccc(N4CCNCC4)c(F)c3)nc21 | 6.99 °C
60 | Cc1c[nH]c2nc(Nc3ccc(N4CCN(C)CC4)c(F)c3)nc(-c3cccc(CC#N)c3)c12 | 9.84 °C
61 | N#C/C(=C(/N)Sc1ccc(N)cc1)c1ccccc1C(F)(F)F | -0.02 °C
62 | FC(F)(F)c1ccc(CNc2ccc(Cc3c[nH]c4ncc(Cl)cc34)cn2)cn1 [Pexidartinib (PLX3397)] | 1.63 °C
63 | COc1cc(N2CCC(N(C)C)CC2)ccc1Nc1ncc(Cl)c(Nc2ccccc2P(C)(C)=O)n1 | 5.58 °C
64 | CCN(CC)CCNC(=O)c1c(C)[nH]c(/C=C2\C(=O)Nc3ccc(F)cc32)c1C [Sunitinib Malate] | 6.79 °C
65 | CCC(=O)Nc1cccc(Oc2nc(Nc3ccc(N4CCN(C)CC4)cc3OC)ncc2Cl)c1 | 1.06 °C
66 | Cn1c(Nc2ccc(C(F)(F)F)cc2)nc2cc(Oc3ccnc(-c4ncc(C(F)(F)F)[nH]4)c3)ccc21 | 1.92 °C
67 | CCOc1cc(N2CCC(O)CC2)ccc1Nc1ncc2c(n1)N(C)c1ccccc1C(=O)N2C | 0.11 °C
68 | O=C(O)c1ccc(Nc2ncc3c(n2)-c2ccc(Cl)cc2C(c2c(F)cccc2F)=NC3)cc1 | 0.12 °C
69 | C[C@@H]1CN(C(=O)c2ccc(NC(=O)c3cc(O[C@H](C)c4c(Cl)ccc(F)c4Cl)c(N)nn3)cc2)C[C@H](C)N1 [Ensartinib (X-396)] | 5 °C
70 | COc1ccc(F)c(F)c1C(=O)c1cnc(NC2CCN(S(C)(=O)=O)CC2)nc1N | 0.05 °C
71 | N#Cc1cnc(Nc2cc(NC[C@H]3CNCCO3)c(C(F)(F)F)cn2)cn1 | 1.11 °C
72 | O=c1nc(N2CCOCC2)oc2c(-c3cccc4c3sc3ccccc34)cccc12 | -0.24 °C
73 | Cc1nc(Nc2ncc(C(=O)Nc3c(C)cccc3Cl)s2)cc(N2CCN(CCO)CC2)n1 [Dasatinib] | 3.61 °C
74 | Cc1cc(Nc2cc(N3CCN(C)CC3)nc(/C=C/c3ccccc3)n2)n[nH]1 [ENMD-2076 L-(+)-Tartaric acid] | 7.35 °C
